Records with an inconclusive call do not appear. A call without a number means that no potency is given here. Activity calls are given as the source filed them. The call rests on the fitted dose curve; in most records, active means well fitted inhibition curve with a large enough effect; inconclusive means small, poorly fitted or top-dose-only effect; inactive means flat fitted curve, though single readings scatter. Peptide text beside a SMILES is read from it.
These molecules were tested on CP203 (assay: qHTS profiling for inhibitors of Plasmodium falciparum proliferation (AID 504749; further: nearly all actives have a fitted effect of over 60% in size)). Settings: P. falciparum in erythrocytes, SYBR Green DNA, 72 h; series mostly up to 28.7 µM.
From the text: NIH National Institute of Allergy and Infectious Diseases [NIAID] NIH Chemical Genomics Center [NCGC] MLPCN Grant: None Assay Provider: Xinzhuan Su, NIAID NCGC Assay Overview: Plasmodium falciparum is a virulent malarial parasite that kills 1-2 million people worldwide each year. Transmitted by mosquitoes, the sporozoite form of the parasite enters the blood stream to infect hepatocytes, where they become merozoites that infect red blood cells (erythrocytes). Within erythrocytes, merozoites begin a […] cycle of growth and division, after which the parasite is released to infect new red blood cells. Gametocytes, which form within erythrocytes as well, circulate in the bloodstream and are ingested by the mosquito, thereby completing the life cycle. To profile malarial isolates for differential chemical responses and to identify inhibitors of malarial growth, an assay that measures P. falciparum growth and replication within erythrocytes was employed. This assay uses a DNA binding fluorescent dye (SYBR Green) to detect parasite DNA following cell lysis. Because mature erythrocytes lack DNA, only Plasmodium-derived DNA is detected.
NCGC Assay Protocol Summary: The SYBR Green viability assay was adapted from a method described previously (Plouffe et al., 2008). For screening 3 ul culture medium was dispensed into 1536 well black clear bottom plates (Aurora Biotechnologies) using a Multidrop Combi (Thermo Fisher Scientific Inc.), 23 nL compounds in DMSO were added by a pin tool (Kalypsys), and 5 ul of erythrocytes infected with P. falciparum (0.3% parasitemia, 2.5% hematocrit final concentration) were added. The plates were incubated at 37 C in a humidified incubator in 5% CO2 for 72 h, and 2 ul lysis buffer (20 mM Tris HCl, 10 mM EDTA, 0.16% saponin, 1.6% triton X, 10X SYBR Green I supplied as 10,000X […] by Invitrogen) was added to each well. The plates were mixed for 25 sec with gentle shaking and incubated overnight at room temperature in the dark. The following morning, fluorescence intensity at 485(14) nm excitation and 535(25) nm emission wavelengths was measured on an EnVision (Perkin Elmer) plate reader. Plate reads were normalized relative to the control inhibitor (0.29 uM artemisinin) and vehicle (DMSO) wells present on each plate and then corrected by an algorithm using vehicle-only control plates at the beginning and end of the compound plate stack.
`CN(C)C(=O)COC(=O)Cc1ccc(OC(=O)c2ccc(N=C(N)N)cc2)cc1` was tested, and the Potency was “inactive”. In the case of `c1ccc2[nH]c(-c3cscn3)nc2c1`, the Potency is reported as “inactive”. For `COC(=O)[C@H](Cc1ccccc1)NC(=O)[C@@H](N)CC(=O)O` (H-Asp-Phe-OMe), the Potency was “inactive”. With `CCN(CC)CCOc1ccc(Cc2ccccc2)cc1` the Potency was “inactive”. For `O=C(O)c1cccc(-c2noc(-c3ccccc3F)n2)c1`, the Potency was “inactive”. In the case of `CCCCN(CCCC)CCC(O)c1cc2c(Cl)cc(Cl)cc2c2cc(C(F)(F)F)ccc12` (stereo not given), the Potency is reported as 22.8 nM (active). `O=C(O)c1cc(=O)c2c(OCC(O)COc3cccc4oc(C(=O)O)cc(=O)c34)cccc2o1` was tested, and the Potency was “inactive”. `CC(C)(S)[C@@H](N)C(=O)O` was tested, and the Potency was “inactive”. In the case of `Nc1ccn([C@@H]2O[C@H](CO)[C@@H](O)C2O)c(=O)n1` (stereo not given in full), the Potency is reported as “inactive”. `C[Se]CCC(N)C(=O)O` (stereo not given) was tested, and the Potency was “inactive”. In the case of `O=C(NCCO[N+](=O)[O-])c1cccnc1`, the Potency is reported as “inactive”. In the case of `O=C(O)CCNC(=O)c1ccc(N=Nc2ccc(O)c(C(=O)O)c2)cc1`, the Potency is reported as “inactive”. With `CC(C)[C@H](N)C(=O)OCCOCn1cnc2c(=O)[nH]c(N)nc21` the Potency was “inactive”. `COc1cc2c(cc1OC)C1CC(=O)C(CC(C)C)CN1CC2` (stereo not given) was tested, and the Potency was “inactive”. With `CN(C)CCc1c[nH]c2ccc(Cn3cncn3)cc12` the Potency was “inactive”. `C=C(c1ccc(C(=O)O)cc1)c1cc2c(cc1C)C(C)(C)CCC2(C)C` was tested, and the Potency was “inactive”. `CC1(C)CCC(C)(C)c2cc(NC(=O)c3ccc(C(=O)O)cc3)ccc21` was tested, and the Potency was “inactive”. For `CCCCC(CC)COC(=O)C(C#N)=C(c1ccccc1)c1ccccc1` (stereo not given), the Potency was “inactive”. With `CCOC(=O)c1c(C)n(C)c2ccc(O)cc12` the Potency was “inactive”. In the case of `CCCCc1ccc2nc(NC(=O)OC)[nH]c2c1`, the Potency is reported as “inactive”. With `C[C@H](Cn1cnc2c(N)ncnc21)OCP(=O)(O)O` the Potency was “inactive”. With `CN(C)c1ccc2nc3ccc(=[N+](C)C)cc-3sc2c1` the Potency was 33.8 nM (active). With `Cc1nc2n(c(=O)c1CCN1CCC(c3noc4cc(F)ccc34)CC1)CCCC2` the Potency was “inactive”. In the case of `CC(C)c1ccc2oc3nc(N)c(C(=O)O)cc3c(=O)c2c1`, the Potency is reported as “inactive”. With `CCCCCCCCCCCCCCCCCCCCCCO` the Potency was “inactive”. In the case of `Nc1cccc2c1CN(C1CCC(=O)NC1=O)C2=O` (stereo not given), the Potency is reported as “inactive”. `O=C(O)c1cccnc1Nc1cccc(C(F)(F)F)c1` was tested, and the Potency was “inactive”. In the case of `Cc1cc(=O)c2c(O)c3c(O)cc(=O)c4c3c3c(cc(O)c1c23)C(C)(C)C=4O`, the Potency is reported as 1900 nM (active). In the case of `CCCc1cc(=O)[nH]c(=S)[nH]1`, the Potency is reported as “inactive”. For `COCCCOc1ccnc(CS(=O)c2nc3ccccc3[nH]2)c1C` (stereo not given), the Potency was “inactive”. With `CS(=O)(=O)OCCCCOS(C)(=O)=O` the Potency was “inactive”. With `Nc1cc(C(Cl)=C(Cl)Cl)c(S(N)(=O)=O)cc1S(N)(=O)=O` the Potency was “inactive”. With `CN1C(C(=O)Nc2ccccn2)=C(O)c2sccc2S1(=O)=O` the Potency was “inactive”. For `C[C@]12CCC(=O)C=C1CC[C@@H]1[C@H]2[C@@H](O)C[C@@]2(C)[C@H]1CC[C@]2(O)C(=O)CO`, the Potency was “inactive”. With `CCCOc1ccc2nc(NC(=O)OC)[nH]c2c1` the Potency was “inactive”. `CCN(CCO)CCCC(C)Nc1ccnc2cc(Cl)ccc12` (stereo not given) was tested, and the Potency was “inactive”. With `COc1cc(OC)c(C(=O)CCCN2CCCC2)c(OC)c1` the Potency was “inactive”. In the case of `Nc1ccc(S(N)(=O)=O)cc1`, the Potency is reported as “inactive”. In the case of `CC1(C)NC(=O)N(c2ccc([N+](=O)[O-])c(C(F)(F)F)c2)C1=O`, the Potency is reported as “inactive”. For `Cc1ncc([N+](=O)[O-])n1CC(C)O` (stereo not given), the Potency was “inactive”.
Potency means the concentration at half of the fitted maximal effect.
